Laboratory results published in PubChem BioAssay (NCATS).
Records with an inconclusive call do not appear. Activity calls are given as the source filed them. Calls follow the shape of the dose curve; as a rule, active = well fitted inhibition curve with a large enough effect; inconclusive = small, poorly fitted or top-dose-only effect; inactive = flat fitted curve, though single readings scatter.
Potency is read from the fitted curve at half-maximal effect.

What follows are compounds tested on TAB113 (assay: qHTS profiling for inhibitors of Plasmodium falciparum proliferation (AID 504749; also: nearly all actives have a fitted effect of over 60% in size;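 as to activity, negative = inhibition: 0% = DMSO vehicle and full inhibition = artemisinin control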)). Conditions: P. falciparum in erythrocytes, SYBR Green DNA, 72 h; series mostly up to 28.7 µM; activity, negative = inhibition: at the top concentration.
Outline: (§1)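 Infected RBCs, 0.3% parasitemia/2.5% Hct final; cpd 72 h, 37 C, 5% CO2; lysis buffer with saponin/triton/SYBR Green I, o/n RT dark; FI 485/535; norm. to artemisinin (0.29 uM) and DMSO.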
In the case of `CC(=O)Oc1ccc(C(=C2CCCCC2)c2ccc(OC(C)=O)cc2)cc1`, the “activity, negative = inhibition” value is reported as -0.855% (inactive). With `C1CCc2nnnn2CC1` the “activity, negative = inhibition” value was 14.6% (inactive). With `Cc1ccnc(NS(=O)(=O)c2ccc(N)cc2)n1` the “activity, negative = inhibition” value was 10.4% [at 12.8 µM] (inactive). For `CC1(C)CCC(NC(=O)[C@@H](N)CCC(=O)O)CC1`, the “activity, negative = inhibition” value was 7.99% (inactive). `Nc1cc(Cl)c(NC2=NCCN2)c(Cl)c1` was tested, and the “activity, negative = inhibition” value was 24.3% (inactive). With `NCCC(O)(P(=O)(O)O)P(=O)(O)O` the “activity, negative = inhibition” value was 15.4% (inactive). In the case of `CC1=C(C(=O)OC(C)C)C(c2cccc([N+](=O)[O-])c2)C(C(=O)OC2CN(C(c3ccccc3)c3ccccc3)C2)=C(N)N1` (stereo not given), the Potency is reported as 7.08 µM (active). With `NCCc1ccn[nH]1` the “activity, negative = inhibition” value was -1.36% [at 12.8 µM] (inactive). For `O=C(O)c1cc2cc(Cc3cccnc3)ccc2o1`, the “activity, negative = inhibition” value was 3.75% (inactive). For `CCN1CCC[C@H]1CNC(=O)c1c(OC)ccc(Br)c1OC`, the “activity, negative = inhibition” value was -1.6% (inactive). In the case of `Nc1ccc(C(=O)Nc2ccccc2N)cc1`, the “activity, negative = inhibition” value is reported as 3.01% (inactive). With `N[C@H](CO)C(=O)O` the “activity, negative = inhibition” value was 3.88% (inactive). `CC(=O)OCC(=O)NCCCOc1cccc(CN2CCCCC2)c1` was tested, and the “activity, negative = inhibition” value was -1.39% (inactive). `CC(C)COC(=O)OCN1C(=O)CN(CCN2CC(=O)N(COC(=O)OCC(C)C)C(=O)C2)CC1=O` was tested, and the “activity, negative = inhibition” value was 6.53% (inactive). With `O=C1CCC(c2ccc(-n3ccnc3)cc2)=NN1` the “activity, negative = inhibition” value was 6.67% (inactive). For `CCCCCCCCCCOCC(O)CN` (stereo not given), the “activity, negative = inhibition” value was -25.3% (inactive). For `N[C@@H](Cc1cnc[nH]1)C(=O)O`, the “activity, negative = inhibition” value was 9.07% (inactive). `Nc1ccc(C(=O)O)cc1` was tested, and the “activity, negative = inhibition” value was 9.46% (inactive). In the case of `CCCCC1=NC2(CCCC2)C(=O)N1Cc1ccc(-c2ccccc2-c2nn[nH]n2)cc1`, the “activity, negative = inhibition” value is reported as -25.1% (inactive). In the case of `CC(C)(C)CC(C)(C)c1ccc(O)c(Cc2ccc(Cl)cc2Cl)c1`, the Potency is reported as 1.12 µM (active). With `CCOC(=O)/C=C(C)/C=C/C=C(C)/C=C/c1c(C)cc(OC)c(C)c1C` the Potency was 3.55 µM (active). In the case of `C[N+]1(CCCCC[N+]2(C)CCCC2)CCCC1`, the “activity, negative = inhibition” value is reported as 2.62% (inactive).

These compounds were tested on TAB165 in the same assay as above. Conditions: P. falciparum in erythrocytes, SYBR Green DNA, 72 h; series mostly up to 28.7 µM; activity, negative = inhibition: at the top concentration.
Outline: as §1
`CC(=O)Oc1ccc(C(=C2CCCCC2)c2ccc(OC(C)=O)cc2)cc1` was tested, and the “activity, negative = inhibition” value was 6.9% (inactive). With `C1CCc2nnnn2CC1` the “activity, negative = inhibition” value was 6.7% (inactive). For `Cc1ccnc(NS(=O)(=O)c2ccc(N)cc2)n1`, the “activity, negative = inhibition” value was -3.66% [at 12.8 µM] (inactive). In the case of `CC1(C)CCC(NC(=O)[C@@H](N)CCC(=O)O)CC1`, the “activity, negative = inhibition” value is reported as 9.85% (inactive). For `Nc1cc(Cl)c(NC2=NCCN2)c(Cl)c1`, the “activity, negative = inhibition” value was -3.83% (inactive). `NCCC(O)(P(=O)(O)O)P(=O)(O)O` was tested, and the “activity, negative = inhibition” value was 9.27% (inactive). In the case of `C[C@@H]1CN(CCCn2c3ccccc3c3ccccc32)C[C@H](C)N1`, the Potency is reported as 7.08 µM (active). In the case of `CC1=C(C(=O)OC(C)C)C(c2cccc([N+](=O)[O-])c2)C(C(=O)OC2CN(C(c3ccccc3)c3ccccc3)C2)=C(N)N1` (stereo not given), the Potency is reported as 5.01 µM (active). In the case of `NCCc1ccn[nH]1`, the “activity, negative = inhibition” value is reported as 5.96% [at 12.8 µM] (inactive). For `O=C(O)c1cc2cc(Cc3cccnc3)ccc2o1`, the “activity, negative = inhibition” value was 16.6% (inactive). For `CCN1CCC[C@H]1CNC(=O)c1c(OC)ccc(Br)c1OC`, the “activity, negative = inhibition” value was -27.1% (inactive). With `Nc1ccc(C(=O)Nc2ccccc2N)cc1` the “activity, negative = inhibition” value was 5.75% (inactive). With `N[C@H](CO)C(=O)O` the “activity, negative = inhibition” value was 2.75% (inactive). `CC(=O)OCC(=O)NCCCOc1cccc(CN2CCCCC2)c1` was tested, and the “activity, negative = inhibition” value was 0.938% (inactive). For `CC(C)COC(=O)OCN1C(=O)CN(CCN2CC(=O)N(COC(=O)OCC(C)C)C(=O)C2)CC1=O`, the “activity, negative = inhibition” value was 8.52% (inactive). With `O=C1CCC(c2ccc(-n3ccnc3)cc2)=NN1` the “activity, negative = inhibition” value was 4% (inactive). In the case of `N[C@@H](Cc1cnc[nH]1)C(=O)O`, the “activity, negative = inhibition” value is reported as 16% (inactive). `Nc1ccc(C(=O)O)cc1` was tested, and the “activity, negative = inhibition” value was -0.781% (inactive). `CC(C)(C)CC(C)(C)c1ccc(O)c(Cc2ccc(Cl)cc2Cl)c1` was tested, and the Potency was 0.794 µM (active). With `C[C@@H]1C(=O)NC2=Nc3cccc(Cl)c3CN21` the “activity, negative = inhibition” value was -1.06% (inactive). For `C[N+]1(CCCCC[N+]2(C)CCCC2)CCCC1`, the “activity, negative = inhibition” value was 11.7% (inactive).

What follows are compounds tested on W2 in the same assay as above. Conditions: P. falciparum in erythrocytes, SYBR Green DNA, 72 h; series mostly up to 28.7 µM; activity, negative = inhibition: at the top concentration.
Outline: as §1
With `CC(=O)Oc1ccc(C(=C2CCCCC2)c2ccc(OC(C)=O)cc2)cc1` the “activity, negative = inhibition” value was 3.15% (inactive). In the case of `C1CCc2nnnn2CC1`, the “activity, negative = inhibition” value is reported as 11.5% (inactive). With `Cc1ccnc(NS(=O)(=O)c2ccc(N)cc2)n1` the “activity, negative = inhibition” value was 7.29% [at 12.8 µM] (inactive). With `CO/N=C1\CN(c2nc3c(cc2F)c(=O)c(C(=O)O)cn3C2CC2)CC1CN` (stereo not given) the Potency was 5.36 µM (active). `CC1(C)CCC(NC(=O)[C@@H](N)CCC(=O)O)CC1` was tested, and the “activity, negative = inhibition” value was 3.09% (inactive). With `Nc1cc(Cl)c(NC2=NCCN2)c(Cl)c1` the “activity, negative = inhibition” value was -3.29% (inactive). `NCCC(O)(P(=O)(O)O)P(=O)(O)O` was tested, and the “activity, negative = inhibition” value was -0.0307% (inactive). For `C[C@@H]1CN(CCCn2c3ccccc3c3ccccc32)C[C@H](C)N1`, the Potency was 2.39 µM (active). With `CC1=C(C(=O)OC(C)C)C(c2cccc([N+](=O)[O-])c2)C(C(=O)OC2CN(C(c3ccccc3)c3ccccc3)C2)=C(N)N1` (stereo not given) the Potency was 5.36 µM (active). `COC(=O)[C@H]1[C@H]2C[C@H]3c4[nH]c5ccccc5c4CCN3C[C@H]2CC[C@@H]1O` was tested, and the “activity, negative = inhibition” value was -6.76% (inactive). In the case of `NCCc1ccn[nH]1`, the “activity, negative = inhibition” value is reported as 12% [at 12.8 µM] (inactive). `O=C(O)c1cc2cc(Cc3cccnc3)ccc2o1` was tested, and the “activity, negative = inhibition” value was 12.3% (inactive). With `N[C@H](CO)C(=O)O` the “activity, negative = inhibition” value was 12% (inactive). In the case of `CNCCC=C1c2ccccc2CCc2ccccc21`, the Potency is reported as 1.51 µM (active). In the case of `CC(=O)OCC(=O)NCCCOc1cccc(CN2CCCCC2)c1`, the “activity, negative = inhibition” value is reported as 10.2% (inactive). In the case of `CC(C)COC(=O)OCN1C(=O)CN(CCN2CC(=O)N(COC(=O)OCC(C)C)C(=O)C2)CC1=O`, the “activity, negative = inhibition” value is reported as 4.69% (inactive). In the case of `O=C1CCC(c2ccc(-n3ccnc3)cc2)=NN1`, the “activity, negative = inhibition” value is reported as 7.55% (inactive). `N[C@@H](Cc1cnc[nH]1)C(=O)O` was tested, and the “activity, negative = inhibition” value was 4.25% (inactive). In the case of `Nc1ccc(C(=O)O)cc1`, the “activity, negative = inhibition” value is reported as 0.309% (inactive). For `CC(C)(C)CC(C)(C)c1ccc(O)c(Cc2ccc(Cl)cc2Cl)c1`, the Potency was 0.426 µM (active). In the case of `C[C@@H]1C(=O)NC2=Nc3cccc(Cl)c3CN21`, the “activity, negative = inhibition” value is reported as -29.8% (inactive). `C[N+]1(CCCCC[N+]2(C)CCCC2)CCCC1` was tested, and the “activity, negative = inhibition” value was 17.4% (inactive).
